Active and inactive are the calls of the source. Rule for the calls: active = hit-call score of the fitted dose curve at least 0.9, where 1 is the maximum; inactive = score below 0.9.
Legend:
[1] = read-out: TIMP metallopeptidase inhibitor 2 (TIMP2), TIMP2 (gene 7077); assay: BSK_KF3CT_TIMP2: BioMAP Diversity Plus: KF3CT Assay for TIMP metallopeptidase inhibitor 2 (TIMP2) Biomarker Activity (AID 2283071); details: primary human keratinocytes with fibroblasts; actives raise or lower the signal
Summary of the method: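 Keratinocyte–fibroblast co-culture, 24 h exposure; TIMP-2 ELISA, DMSO-normalised bidirectional fit. Parallel SRB (0.1%, TCA-fixed, 560 nm) total-protein staining gauges cytotoxicity.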

[2] = read-out: Transforming growth factor beta 1 (TGFb1), TGFB1 (gene 7040); assay: BSK_KF3CT_TGFb1: BioMAP Diversity Plus: KF3CT Assay for Transforming growth factor beta 1 (TGFb1) Biomarker Activity (AID 2283072); details: primary human keratinocytes with fibroblasts; actives raise or lower the signal
Summary of the method: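 Signal changes in either direction, relative to DMSO, define activity here. TGF-b1 is read by ELISA from a human keratinocyte-fibroblast co-culture 24 h post-dose.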

[3] = read-out: C-C motif chemokine 2 (Homo sapiens) (UniProt P13500); assay: BSK_KF3CT_MCP1: BioMAP Diversity Plus: KF3CT Assay for Monocyte Chemoattractant Protein 1 (MCP1/CCL2) Biomarker Activity (AID 2283073); details: primary human keratinocytes with fibroblasts; actives raise or lower the signal
Summary of the method: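 Human keratinocyte plus foreskin fibroblast primary co-culture exposed to chemical for 24 h. MCP-1 levels measured by ELISA. Bidirectional curve fitting relative to DMSO negative control as baseline.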

[4] = read-out: Matrix Metallopeptidase 9 (MMP9), MMP9 (gene 4318); assay: BSK_KF3CT_MMP9: BioMAP Diversity Plus: KF3CT Assay for Matrix Metallopeptidase 9 (MMP9) Biomarker Activity (AID 2283074); details: primary human keratinocytes with fibroblasts; actives raise or lower the signal;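 for AC50: MMP9 protein level quantified by ELISA in the co-culture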
Summary of the method: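 Human keratinocyte and foreskin fibroblast co-culture exposed to chemicals for 24 h; MMP9 biomarker measured by ELISA, bidirectional fitting relative to DMSO; cytotoxicity tracked by SRB total protein staining in parallel cultures.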

CD40, CD40 (gene 958) [5] = assay: BSK_LPS_CD40: BioMAP Diversity Plus: LPS Assay for CD40 Biomarker Activity (AID 2283076); details: primary human HUVEC with PBMC; actives raise or lower the signal
Summary of the method: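 Primary human umbilical vein endothelial cells co-cultured with peripheral blood mononuclear cells, LPS-stimulated, were dosed with chemical and read 24 h later. CD40 levels were measured by ELISA and fitted bidirectionally against DMSO as negative control and baseline.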

[6] = read-out: E-selectin (Homo sapiens) (UniProt P16581); assay: BSK_LPS_Eselectin: BioMAP Diversity Plus: LPS Assay for Eselectin Biomarker Activity (AID 2283077); details: primary human HUVEC with PBMC; actives raise or lower the signal
Summary of the method: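 Human umbilical vein endothelial cells co-cultured with peripheral blood mononuclear cells under LPS stimulation; E-selectin measured by ELISA 24 h after chemical dosing. Activity fitted bidirectionally against DMSO as negative control and baseline.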

[7] = read-out: Interleukin-8 (IL8), CXCL8 (gene 3576); assay: BSK_LPS_IL8: BioMAP Diversity Plus: LPS Assay for Interleukin-8 (IL8) Biomarker Activity (AID 2283078); details: primary human HUVEC with PBMC; actives raise or lower the signal
Summary of the method: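 Human umbilical vein endothelial cells co-cultured with PBMC were stimulated with LPS; IL-8 levels were measured by ELISA 24 h after chemical dosing. Activity was fitted bidirectionally against DMSO as negative control and baseline.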

[8] = BSK_LPS_SRB: Viability Assessment in the BioMAP Diversity Plus: LPS Assay (AID 2283079); details: primary human HUVEC with PBMC;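 note: total protein by sulforhodamine B absorbance as a cytotoxicity measure; measured one day after compound addition; fitted in both directions against DMSO so loss or gain of signal counts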
Summary of the method: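 Human umbilical vein endothelial cells co-cultured with PBMC (LPS system) were dosed for 24 h. Total protein was stained with 0.1% sulforhodamine B after 10% TCA fixation, read at 560 nm, and fitted bidirectionally against DMSO baseline.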

[9] = read-out: Monocyte Chemoattractant Protein-1 (MCP1), CCL2 (gene 6347); assay: BSK_LPS_MCP1: BioMAP Diversity Plus: LPS Assay for Monocyte Chemoattractant Protein-1 (MCP1) Biomarker Activity (AID 2283081); details: primary human HUVEC with PBMC; actives raise or lower the signal;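 for AC50: secreted MCP-1 protein quantified by ELISA in culture supernatant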
Summary of the method: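 HUVEC plus PBMC co-culture (human primary cells, LPS system) exposed to test chemical for 24 h; MCP-1 measured by ELISA. Bidirectional curve fitting against DMSO baseline; parallel SRB total-protein staining flags overt cytotoxicity.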

[10] = BSK_LPS_PGE2: BioMAP Diversity Plus: LPS Assay for Prostaglandin E2 (PGE2) Biomarker Activity (AID 2283082); details: primary human HUVEC with PBMC; actives raise or lower the signal
Summary of the method: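 Endpoint derived from bidirectional curve fitting versus DMSO of ELISA-measured PGE2 in LPS-stimulated human primary vascular co-culture (HUVEC with PBMC) harvested at 24 h.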

[11] = read-out: Macrophage colony-stimulating factor (MCSF), CSF1 (gene 1435); assay: BSK_LPS_MCSF: BioMAP Diversity Plus: LPS Assay for Macrophage colony-stimulating factor (MCSF) Biomarker Activity (AID 2283083); details: primary human HUVEC with PBMC; actives raise or lower the signal
Summary of the method: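 Human umbilical vein endothelial cells co-cultured with peripheral blood mononuclear cells were exposed to compound for 24 h. M-CSF levels were measured by ELISA, and bidirectional curve fitting used DMSO as the negative control and baseline.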

[12] = read-out: Tissue Factor, F3 (gene 2152); assay: BSK_LPS_TissueFactor: BioMAP Diversity Plus: LPS Assay for Tissue Factor Biomarker Activity (AID 2283084); details: primary human HUVEC with PBMC; actives raise or lower the signal
Summary of the method: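 Human umbilical vein endothelial cells co-cultured with peripheral blood mononuclear cells were dosed and stimulated with LPS. Cell-surface CD142 was quantified by ELISA at 24 h. Activity was fitted bidirectionally against DMSO baseline.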

[13] = read-out: Tumor necrosis factor (Homo sapiens) (UniProt P01375); assay: BSK_LPS_TNFa: BioMAP Diversity Plus: LPS Assay for Tumour Necrosis Factor alpha (TNFa) Biomarker Activity (AID 2283085); details: primary human HUVEC with PBMC; actives raise or lower the signal
Summary of the method: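 Primary human vascular co-culture of HUVEC and PBMC; TNFa ELISA 24 h after treatment, analysed as increase or decrease relative to DMSO control.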

[14] = read-out: Vascular cell adhesion molecule 1 (VCAM1), VCAM1 (gene 7412); assay: BSK_LPS_VCAM1: BioMAP Diversity Plus: LPS Assay for Vascular cell adhesion molecule 1 (VCAM1) Biomarker Activity (AID 2283086); details: primary human HUVEC with PBMC; actives raise or lower the signal
Summary of the method: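 Primary human vascular co-culture (umbilical vein endothelium plus PBMC) stimulated with LPS received chemical; 24 h later VCAM-1 was read by ELISA. Overt cytotoxicity was assessed by sulforhodamine B staining of parallel cultures at the same time point.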

CD38, CD38 (gene 952) = assay: BSK_SAg_CD38: BioMAP Diversity Plus: SAg Assay for CD38 Biomarker Activity (AID 2283087); details: primary human HUVEC with PBMC; actives raise or lower the signal
Summary of the method: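 Fluorescence ELISA of cell-surface CD38 served as the read-out, with either increase or decrease fitted against DMSO controls. Cells were a human umbilical vein endothelium plus PBMC co-culture under SEB/TSST-1 stimulation, measured 24 h after dosing.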

CD40, CD40 (gene 958) [15] = assay: BSK_SAg_CD40: BioMAP Diversity Plus: SAg Assay for CD40 Biomarker Activity (AID 2283088); details: primary human HUVEC with PBMC; actives raise or lower the signal
Summary of the method: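 Human umbilical vein endothelial cells co-cultured with PBMC; CD40 levels measured by ELISA with fluorescence read-out 24 h after chemical dosing. Gain or loss of signal fitted bidirectionally against DMSO baseline.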

CD69, CD69 (gene 969) = assay: BSK_SAg_CD69: BioMAP Diversity Plus: SAg Assay for CD69 Biomarker Activity (AID 2283089); details: primary human HUVEC with PBMC; actives raise or lower the signal;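 for AC50: cell surface CD69 protein quantified by ELISA with fluorescence detection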
Summary of the method: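 HUVEC co-cultured with PBMC were dosed with chemical, and CD69 was measured by ELISA with fluorescence read-out 24 h later. Bidirectional curve fitting used DMSO as negative control and activity baseline.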

[16] = read-out: Monocyte Chemoattractant Protein-1 (MCP1), CCL2 (gene 6347); assay: BSK_SAg_MCP1: BioMAP Diversity Plus: SAg Assay for Monocyte Chemoattractant Protein-1 (MCP1) Biomarker Activity (AID 2283090); details: primary human HUVEC with PBMC; actives raise or lower the signal
Summary of the method: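 MCP-1 levels in the endothelial–PBMC SAg co-culture were quantified by ELISA at 24 h post-dosing; both increases and decreases versus DMSO scored. Cytotoxicity monitored by SRB total protein in parallel cultures.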

[17] = read-out: urokinase plasminogen activator (uPA), PLAU (gene 5328); assay: BSK_KF3CT_uPA: BioMAP Diversity Plus: KF3CT Assay for urokinase plasminogen activator (uPA) Biomarker Activity (AID 2283075); details: primary human keratinocytes with fibroblasts; actives raise or lower the signal
Summary of the method: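 Primary human keratinocyte/foreskin fibroblast co-culture exposed to chemical; uPA measured by ELISA at 24 h. Bidirectional fit versus DMSO, with parallel SRB total-protein staining for cytotoxicity.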

[18] = read-out: Interleukin-1 alpha (IL1a), IL1A (gene 3552); assay: BSK_LPS_IL1a: BioMAP Diversity Plus: LPS Assay for Interleukin-1 alpha (IL1a) Biomarker Activity (AID 2283080); details: primary human HUVEC with PBMC; actives raise or lower the signal
Summary of the method: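 Human umbilical vein endothelial cells co-cultured with peripheral blood mononuclear cells were LPS-stimulated and exposed to test chemicals for 24 h. IL-1 alpha was quantified by ELISA, with bidirectional curve fitting against DMSO as the negative control and baseline.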

Measured: AC50

Sequence of E-selectin (Homo sapiens) (P16581 whole entry, looked up): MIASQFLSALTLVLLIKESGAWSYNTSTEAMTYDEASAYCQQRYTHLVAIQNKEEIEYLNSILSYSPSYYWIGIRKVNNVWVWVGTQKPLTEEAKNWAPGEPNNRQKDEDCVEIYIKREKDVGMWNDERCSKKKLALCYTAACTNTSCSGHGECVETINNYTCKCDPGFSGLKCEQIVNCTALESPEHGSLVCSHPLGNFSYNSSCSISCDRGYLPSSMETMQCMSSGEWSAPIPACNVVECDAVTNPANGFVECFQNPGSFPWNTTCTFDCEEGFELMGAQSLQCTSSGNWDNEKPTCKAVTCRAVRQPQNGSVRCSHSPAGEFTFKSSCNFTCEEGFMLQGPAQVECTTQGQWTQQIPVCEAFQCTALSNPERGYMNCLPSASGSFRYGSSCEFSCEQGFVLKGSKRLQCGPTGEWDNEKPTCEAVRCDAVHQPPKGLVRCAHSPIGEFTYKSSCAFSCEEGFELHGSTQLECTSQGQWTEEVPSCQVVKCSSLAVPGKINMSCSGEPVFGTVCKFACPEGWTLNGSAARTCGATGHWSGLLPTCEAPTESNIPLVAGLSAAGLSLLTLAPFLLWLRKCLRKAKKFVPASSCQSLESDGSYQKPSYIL
Sequence of Tumor necrosis factor (Homo sapiens) (P01375 whole entry, looked up): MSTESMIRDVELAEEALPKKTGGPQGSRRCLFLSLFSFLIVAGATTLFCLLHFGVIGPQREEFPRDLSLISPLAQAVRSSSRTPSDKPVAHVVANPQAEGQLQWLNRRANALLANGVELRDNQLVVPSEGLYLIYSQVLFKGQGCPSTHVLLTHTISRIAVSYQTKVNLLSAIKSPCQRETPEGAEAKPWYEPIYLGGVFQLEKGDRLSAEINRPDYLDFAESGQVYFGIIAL

O=C(O)c1ccccc1-n1cc(C(=O)O)c(=O)c2cc(Nc3c(F)cc(F)cc3Cl)c(Cl)cc21
not listed: [17] | [18]
inactive: all other assays above

NCc1cccc(C2CCN(C(=O)c3ccc(C#Cc4ccccc4F)o3)CC2)c1
active: [1] 8.8 µM | [2] 10.4 µM | [3] 20 µM | [4] 11.3 µM | [17] 11.1 µM | CD40, CD40 (gene 958) [5] 8.42 µM | [6] 35.6 µM | [7] 25.8 µM | [8] 15.3 µM | [18] 17.1 µM | [9] 16.1 µM | [11] 26 µM | [12] 28.2 µM | [13] 27.7 µM | [14] 24.6 µM | CD38, CD38 (gene 952) 17.4 µM | CD40, CD40 (gene 958) [15] 15.3 µM | CD69, CD69 (gene 969) 22.1 µM
inactive: [10]

CO[C@H]1/C=C/O[C@@]2(C)Oc3c(C)c(O)c4c(O)c(c(/C=N/N5CCN(C)CC5)c(O)c4c3C2=O)NC(=O)/C(C)=C\C=C\[C@H](C)[C@H](O)[C@@H](C)[C@@H](O)[C@@H](C)[C@H](OC(C)=O)[C@@H]1C
active: CD69, CD69 (gene 969) 0.64 µM
not listed: [12] | [16] | [17] | [18]
inactive: all other assays above
